Reference: publication PMC8769072, “Proteome‐scale mapping of binding sites in the unstructured regions of the human proteome” (Molecular Systems Biology, 2022)

Molecular target: VASP 1-114, P50552
Sequence (P50552 1-114): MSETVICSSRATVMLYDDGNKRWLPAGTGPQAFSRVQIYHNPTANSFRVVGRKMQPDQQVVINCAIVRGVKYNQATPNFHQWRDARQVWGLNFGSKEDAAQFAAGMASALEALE

Selected by phage display, active:
FPAPPSHWLFGHIQEL [CYP4A11, Q02928] confidence 2
VYSMDDFPPPPPHTVA [SHROOM3, Q8TF72] confidence 4
WPDPPDLPTVDPISSS [MRPL43, Q8N983] confidence 4
EAFPPPPHFSFPAPLS [SBNO2, Q9Y2G9] confidence 2
FPPPPLPDSAIFLPPS [INPPL1, O15357] confidence 3
DFPPPPPDLEQLRLTD [VCL, P18206] confidence 2
LLNFPPPLPALYELWE [LBR, Q14739] confidence 2
DVVLQSFPPLPSAEIL [KIF23, Q02241] confidence 2
MAWPKLPAPWLLLATW [ILDR1, Q86SU0] confidence 2
GDLQTWFFPPPPAGSV [TEX44, Q53QW1] confidence 2
LWPDPPHFLYWSGFLG [PAX1, P15863] confidence 2
PAKIETDYWPAPPSLA [DMTN, Q08495] confidence 2
SMADFPPPEEAFFSVA [KIAA1522, Q9P206] confidence 2
FPPPPPETELPLPPIE [RAPH1, Q70E73] confidence 3
IPSEEWPNPPTLQEAG [FAF2, Q96CS3] confidence 4
LVPPALDLSWIWPAPP [C1orf159, Q96HA4] confidence 3

Molecular target: USP7 53-206, Q93009
Sequence (Q93009 53-206): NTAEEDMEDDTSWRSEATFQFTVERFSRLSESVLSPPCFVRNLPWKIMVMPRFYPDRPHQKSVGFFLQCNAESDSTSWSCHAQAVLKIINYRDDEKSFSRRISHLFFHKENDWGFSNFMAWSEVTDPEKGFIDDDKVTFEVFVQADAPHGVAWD

Selected by phage display, active:
TDSIHSAHSSHSLSRD [UNC13B, O14795] confidence 2
GISDGPSVSALTNGFD [PARN, O95453] confidence 3
SQVTGMSLQIPSSSTG [MAMLD1, Q13495] confidence 3
VPANGEMSSSHSAQSM [TP73, O15350] confidence 3
ASSSSPSLSGTSYSFS [IPCEF1, Q8WWN9] confidence 4
PVQSPLATAASASTSV [PROSER1, Q86XN7] confidence 3
SIAQPSTSSLHSHSSL [TCF7L2, Q9NQB0] confidence 3
GSSGSQEQLVSIASSS [PER3, P56645] confidence 3
ASSSLTVTDSTLWSQS [MAGEA8, P43361] confidence 3
PGSNSTGSEVASMSSQ [ISL1, P61371] confidence 3
SASSSASSSASSSSVV [MEX3B, Q6ZN04] confidence 4
TVDANGVVSLVGGPSV [SCN1A, P35498] confidence 3
ALSDSPSNSSYVETPR [TUBGCP5, Q96RT8] confidence 3
SSSAASTSSSSSAVAS [TRIP12, Q14669] confidence 2
QGELLEAPSSSSAPLP [RNF135, Q8IUD6] confidence 2
